The values that follow come from the supplement of paper PMC7156485.

± gives the standard deviation of the averaged measurements.
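Further: TDF denotes transformed human dermal fibroblasts of mesenchymal origin.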

The first test concerns HCC1569. Briefly: cell number relative to DMSO (% of DMSO); higher = more cells (less growth inhibition / toxicity). The following applies: concentration: 10 µM; 24 h. In outline:
(§1)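 Compounds were applied at 10 µM for 24 h at 37 °C, in triplicate, to HCC1569 and TDF cells. The cells were then fixed and stained for H1.0, and nuclei were counterstained with DAPI. Nuclear H1.0 intensity or cell number is reported relative to the plate control as a percent, taking the median of replicates. Smoothing for positional effects was applied to HCC1569 values only.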
The compound `CC(N=C(NC#N)Nc1ccncc1)C(C)(C)C` (configuration not stated) [Pinacidil] showed a cell number of 103 ± 2.5.

Compound `COc1cc(-c2oc3cc(O)cc(O)c3c(=O)c2OC2OC(CO)C(O)C(O)C2O)cc(OC)c1O` (configuration not stated) [Syringetine-3-glucoside] registered a cell number of 102.

Compound `C=C1CCC(O)CC1=CC=C1CCCC2(C)C1CCC2C(C)CCCC(C)(C)O` (configuration not stated) [Calcifediol] came in with a cell number of 97.4.

`CC1(C)SC2C(NC(=O)C(N)c3ccccc3)C(=O)N2C1C(=O)O` (configuration not stated) [Ampicillin]: the cell number is 103.

For the compound `CNCCCC1c2ccccc2C=Cc2ccccc21.Cl` [Protriptyline hydrochloride], the cell number amounted to 92.7.

`S=C([S-])OC1CC2CC1C1CCCC21.[K+]` [D-609 potassium] returned a cell number of 100.

In turn, `CN(C)c1ccccc1CN1CCCN(Cc2ccccc2N(C)C)C1c1ccncc1` had a cell number of 83.9.

The compound `O=C(NC(NC(=S)Nc1ccc(F)c([N+](=O)[O-])c1)C(Cl)(Cl)Cl)C(c1ccccc1)c1ccccc1` (configuration not stated) showed a cell number of 58.2.

Consider `CC(C)NCC(O)COc1cccc2ccccc12` (stereo not drawn) [Propranolol S(-)], for which the cell number stood at 102.

Turning to `CS(=O)(=O)Nc1ccc([N+](=O)[O-])cc1Oc1ccccc1` [Nimesulide], the cell number turned out to be 104 ± 4.5.

As for `CC(C)c1ccc2oc3nc(N)c(C(=O)O)cc3c(=O)c2c1`, the cell number stood at 104.

Compound `C#CCN[C@H]1CCc2ccccc21` [N-[(1S)-2,3-dihydro-1H-inden-1-yl]-N-(2-propynyl)amine] had a cell number of 102.

Take `CC(O)(P(=O)([O-])O)P(=O)([O-])O` [Etidronate]: the cell number was 101.

In turn, `CCOC(=O)C1=CC(OC(CC)CC)C(NC(C)=O)C(N)C1` (configuration not stated) [Oseltamivir] displayed a cell number of 104.

Regarding `CCCCCCCCCCCCCCCC(=O)C(F)(F)F`, the cell number was 103.

Take `CCCn1cnc2c1c(=O)n(CCCCC(C)=O)c(=O)n2C` [Propentofylline]: the cell number was determined as 104.

The compound `O=C(NCCO)c1cccc(-c2cc(Nc3ccc(OC(F)(F)F)cc3)ncn2)c1` came in with a cell number of 91.1.

In turn, `Cl.Oc1ccc(Nc2nc(-c3ccc(Cl)cc3)cs2)cc1` [Sphingosine Kinase Inhibitor] had a cell number of 69.3.

With `CCCCCCCCCCCCCC=CC(O)C(CO)NC(=O)CCCCC` (configuration not stated) [C6 Ceramide], the cell number stood at 100.

With `C[C@@H](O)[C@H]1C(=O)N2C(C(=O)O)=C(SCCN=CN)C[C@H]12.O`, the cell number came out at 101.

With `CCCCc1c(-c2ccc(OC)cc2)[nH]c2nccnc12` [Aloisine, RP106], the cell number amounted to 94.7.

As to `N#Cc1c(NC(=O)c2cccc3ccccc23)sc2c1CCCC2` [JNK Inhibitor IX], the cell number was 62.6.

In turn, `CCc1cccc(N(C)C(N)=Nc2cccc3ccccc23)c1.Cl` registered a cell number of 87.1.

Turning to `CC(=O)O.CSC(N)=NCCCC(N)C(=O)O` [S-Methyl-L-thiocitrulline acetate], the cell number amounted to 99.4.

On to `Cl.NCCS` [Cysteamine hydrochloride], for which the cell number is 101.

In turn, `Cn1cnc2c(NCc3ccccc3)nc(NCCO)nc21` had a cell number of 94.5.

In turn, `CCCCCC=CCC=CC=CC=CC(O)C(O)CCCC(=O)O` (configuration not stated) registered a cell number of 99.8.

Another test concerns TDF. The test is described as above. Particulars: concentration: 10 µM; 24 h. A digest of the protocol:
as §1
Consider `CC(C)NCC(O)COc1ccc(CC(N)=O)cc1` (stereo not drawn) [S(-)-Atenolol], for which the cell number is 105.

Consider `Cc1ccc(-c2nn(C(C)(C)C)c3ncnc(N)c23)cc1`, for which the cell number worked out at 109.

In turn, `O=c1[nH]c2cc([N+](=O)[O-])c([N+](=O)[O-])cc2[nH]c1=O` gave a cell number of 111.

Compound `OCC1OC(n2cnc3c(NC4CCCCC4)ncnc32)C(O)C1O` (configuration not stated) [N6-Cyclohexyladenosine] registered a cell number of 105.

`CN(C)CCC(CSc1ccccc1)Nc1ccc(S(=O)(=O)NC(=O)c2ccc(N3CCN(Cc4ccccc4-c4ccc(Cl)cc4)CC3)cc2)cc1[N+](=O)[O-]` (configuration not stated): the cell number was found to be 106.

As for `CCC1C(=O)OCC1Cc1cncn1C.Cl` (single isomer, unassigned; (+)) [(+)-Pilocarpine hydrochloride], the cell number is 93.1.

`CCCCC1(C2CCCC2)Cc2cc(OCC(=O)O)c(Cl)c(Cl)c2C1=O` (stereo not drawn) [R(+)-Butylindazone] had a cell number of 107.

In the case of `CSc1nc2ccc3nc(NC(=O)C(c4ccccc4)c4ccccc4)sc3c2s1`, the cell number is 121.

The compound `COc1ccc2c(c1OC)C(=O)OC2C1c2c(cc3c(c2OC)OCO3)CCN1C` (racemic) gave a cell number of 96.2.

Consider `Brc1c(NC2=NCCN2)ccc2nccnc12`, for which the cell number is 102.

The compound `CCCCCC(O)C=CC1C(O)CC(O)C1CC=CCCCC(=O)O` (racemic) displayed a cell number of 105.

As to `COc1cc(C(O)C(=O)O)ccc1O` (configuration not stated) [hydroxy(4-hydroxy-3-methoxyphenyl)acetic acid], the cell number was 99.1.

Take `CC(C)CNCc1ccc(-c2ccccc2S(=O)(=O)N2CCCC2)cc1.Cl`: the cell number amounted to 99.2.

In the case of `CC(N=C(NC#N)Nc1ccncc1)C(C)(C)C` (configuration not stated) [Pinacidil], the cell number was 107 ± 6.8.

`COc1cc(-c2oc3cc(O)cc(O)c3c(=O)c2OC2OC(CO)C(O)C(O)C2O)cc(OC)c1O` (configuration not stated) [Syringetine-3-glucoside] came in with a cell number of 93.

Compound `C=C1CCC(O)CC1=CC=C1CCCC2(C)C1CCC2C(C)CCCC(C)(C)O` (configuration not stated) [Calcifediol] displayed a cell number of 104.

With `CC1(C)SC2C(NC(=O)C(N)c3ccccc3)C(=O)N2C1C(=O)O` (configuration not stated) [Ampicillin], the cell number came out at 109.

In the case of `CNCCCC1c2ccccc2C=Cc2ccccc21.Cl` [Protriptyline hydrochloride], the cell number worked out at 99.5.

Turning to `S=C([S-])OC1CC2CC1C1CCCC21.[K+]` [D-609 potassium], the cell number stood at 104.

As to `CN(C)c1ccccc1CN1CCCN(Cc2ccccc2N(C)C)C1c1ccncc1`, the cell number is 65.2.

With `O=C(NC(NC(=S)Nc1ccc(F)c([N+](=O)[O-])c1)C(Cl)(Cl)Cl)C(c1ccccc1)c1ccccc1` (configuration not stated), the cell number amounted to 58.3.

The compound `CC(C)NCC(O)COc1cccc2ccccc12` (stereo not drawn) [Propranolol S(-)] displayed a cell number of 104.

In turn, `CS(=O)(=O)Nc1ccc([N+](=O)[O-])cc1Oc1ccccc1` [Nimesulide] returned a cell number of 107 ± 2.2.

For `CC(C)c1ccc2oc3nc(N)c(C(=O)O)cc3c(=O)c2c1`, the cell number came to 109.

The compound `C#CCN[C@H]1CCc2ccccc21` [N-[(1S)-2,3-dihydro-1H-inden-1-yl]-N-(2-propynyl)amine] yielded a cell number of 104.

In the case of `CC(O)(P(=O)([O-])O)P(=O)([O-])O` [Etidronate], the cell number was 106.

`CCOC(=O)C1=CC(OC(CC)CC)C(NC(C)=O)C(N)C1` (configuration not stated) [Oseltamivir] came in with a cell number of 100.

Turning to `CCCCCCCCCCCCCCCC(=O)C(F)(F)F`, the cell number was determined as 108.

On to `CCCn1cnc2c1c(=O)n(CCCCC(C)=O)c(=O)n2C` [Propentofylline], for which the cell number is 113.

`O=C(NCCO)c1cccc(-c2cc(Nc3ccc(OC(F)(F)F)cc3)ncn2)c1` returned a cell number of 94.8.

With `Cl.Oc1ccc(Nc2nc(-c3ccc(Cl)cc3)cs2)cc1` [Sphingosine Kinase Inhibitor], the cell number came to 75.1.

Compound `CCCCCCCCCCCCCC=CC(O)C(CO)NC(=O)CCCCC` (configuration not stated) [C6 Ceramide] yielded a cell number of 59.7.

The compound `C[C@@H](O)[C@H]1C(=O)N2C(C(=O)O)=C(SCCN=CN)C[C@H]12.O` registered a cell number of 104.

Take `CCCCc1c(-c2ccc(OC)cc2)[nH]c2nccnc12` [Aloisine, RP106]: the cell number stood at 97.5.

For the compound `N#Cc1c(NC(=O)c2cccc3ccccc23)sc2c1CCCC2` [JNK Inhibitor IX], the cell number is 9.56.

In the case of `CCc1cccc(N(C)C(N)=Nc2cccc3ccccc23)c1.Cl`, the cell number is 90.

In turn, `CC(=O)O.CSC(N)=NCCCC(N)C(=O)O` [S-Methyl-L-thiocitrulline acetate] yielded a cell number of 108.

`Cl.NCCS` [Cysteamine hydrochloride] showed a cell number of 99.7.

For the compound `Cn1cnc2c(NCc3ccccc3)nc(NCCO)nc21`, the cell number worked out at 107.

In turn, `CCCCCC=CCC=CC=CC=CC(O)C(O)CCCC(=O)O` (configuration not stated) came in with a cell number of 100.
